For 42 sequences, binding signal results are on record in paper PMC7819943, “Rice protein-binding microarrays: a tool to detect cis-acting elements near promoter regions in rice”.

In all, about 68,000 sequences were measured (“fluorescence intensity (a.u.)”: median about 9,100, highest 2% from about 16,000 on). What follows is part of a selection rich in the highest values, with near analogues and random picks from the rest.

Chain of OsWRKY34 (Q0JBA9 entry or part of it): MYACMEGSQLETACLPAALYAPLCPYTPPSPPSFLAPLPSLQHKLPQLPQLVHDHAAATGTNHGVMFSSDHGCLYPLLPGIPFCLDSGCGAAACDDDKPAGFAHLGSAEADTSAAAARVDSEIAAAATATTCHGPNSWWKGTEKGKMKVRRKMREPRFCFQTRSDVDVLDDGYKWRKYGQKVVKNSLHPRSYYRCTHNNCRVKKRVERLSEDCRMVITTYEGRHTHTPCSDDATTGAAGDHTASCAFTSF

This experiment concerns the target OsWRKY34 (Oryza sativa, UniProt Q0JBA9 1-250). Briefly: protein-binding microarray (RPBM); PBS, 2% BSA, 51.3 ng/ul salmon testes DNA, 50 uM zinc acetate, 200 nM TF, 25 C, 1 h; high values mean tight binding. Particulars: protein: recombinant; tags: N-terminal polyhistidine and DsRed monomer fusion (pET32a); label: CyDye5-dUTP incorporated in the synthesized complementary strand; 3' TTTTT single-stranded linker to array surface; dsDNA, one strand shown. A digest of the protocol:
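Transcription factors, each fused N-terminally to a polyhistidine tag and DsRed, were expressed in E. coli BL21-CodonPlus and purified on Ni–NTA. A custom Agilent array was made double-stranded by primer extension with Cy5-dUTP and blocked with 2% BSA. It was incubated with 200 nM protein in PBS, 2% BSA, salmon testes DNA and 50 µM zinc acetate at 25 °C for 1 h, then washed. The binding signal is per-feature fluorescence intensity (arbitrary units) read on an Axon 4000B scanner.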
Regarding “TTGTTGTTTTTCGGTACTGTTGATTGAATTAGTGTTATGTCGGAGTCACCTAGTGCAG”, the binding signal was 8120 fluorescence intensity (a.u.). Turning to “GATCGCTCCATAAACATGCAATATATCAATTTTAACTTTTCGGAGTCACCTAGTGCAG”, the binding signal is 8900 fluorescence intensity (a.u.). “CTCGATTCTTCTGCAGCTGGGCGGGAGGGGAGGCGTGGCGCGGAGTCACCTAGTGCAG”: the binding signal was 18300 fluorescence intensity (a.u.). For “GGAGGAGAGAGGGGTGGGGTTTGTGGTGTCGTCGTCCATGCGGAGTCACCTAGTGCAG”, the binding signal is 11700 fluorescence intensity (a.u.). As for “ATCCTCTCCCGCACCAGCTATAAACCGCCACACGCCCTCGCGGAGTCACCTAGTGCAG”, the figure is 8650 fluorescence intensity (a.u.). As for “TACTCTCTCTGTCCCCTTTTGTTTTTTTTCCTGTATACTGCGGAGTCACCTAGTGCAG”, the binding signal was 8690 fluorescence intensity (a.u.). As for “TAGGGTTTGGTTGGGTTTTTGGGTGTTTTCAGACGGAGAGCGGAGTCACCTAGTGCAG”, the binding signal is 12800 fluorescence intensity (a.u.). For the sequence “TGTGCTGTGTGGTGTACTGGTGTGTGGGCTTAATAATTGTCGGAGTCACCTAGTGCAG”, the binding signal is 14200 fluorescence intensity (a.u.). As for “TGTTTGACGCCGTTGACTTTTTTAAACATGTTTGACCATTCGGAGTCACCTAGTGCAG”, the figure is 34200 fluorescence intensity (a.u.). Turning to “TCACACGTTTCATTGACGTTTCCTAGCATCCGACCTCTCTCGGAGTCACCTAGTGCAG”, the binding signal is 9620 fluorescence intensity (a.u.). With “CGCCGTTGACTTTTTCTCATATGTTTGACCATTCATCTTACGGAGTCACCTAGTGCAG”, the binding signal is 38900 fluorescence intensity (a.u.). The figure for “TCCGTAAATCCAACATGGCACTATTACCGCCGGCTTAAATCGGAGTCACCTAGTGCAG” is 56000 fluorescence intensity (a.u.); for “ATCACCGTCCCCGCTGCCGCCACCCGCCACTGCCGCAGCGCGGAGTCACCTAGTGCAG” it is 10800 fluorescence intensity (a.u.); for “ATTTTGGGACAGAGGTAGCAGTGAACTACACGTACCTTGTCGGAGTCACCTAGTGCAG” it is 21500 fluorescence intensity (a.u.). Take “ACAATGGCACGGTCTACAAAATATATTTTTGACCTTATTTCGGAGTCACCTAGTGCAG”: the binding signal is 8440 fluorescence intensity (a.u.). On to “GTCTACTATCCTCTTTCATTGTCTTTTTGTTGGTTGGTTTCGGAGTCACCTAGTGCAG”, for which the binding signal was 17600 fluorescence intensity (a.u.).

For the sequence “TCTTAGTATCCTTGGTTGTTGGATTTTTAGTTTGCTTTATCGGAGTCACCTAGTGCAG”, the binding signal is 9350 fluorescence intensity (a.u.).

As to “CGTGGTAATTTTTATTGGTAAGTGGTGGTGAAGTGGGTGACGGAGTCACCTAGTGCAG”, the binding signal is 8300 fluorescence intensity (a.u.). The figure for “CTCGATTGCGTGTTGTAGATTTTGTGTTTTTGTTCTTGCGCGGAGTCACCTAGTGCAG” is 8030 fluorescence intensity (a.u.); for “ATATTCCCTCCGTTTTGAAATGTTTGACGCCGTTGACTTTCGGAGTCACCTAGTGCAG” it is 17000 fluorescence intensity (a.u.).

“CGACGCGCCATCGCCTCGCCTCTCACCTACTGCCTCGTCCCGGAGTCACCTAGTGCAG”: the binding signal was 8820 fluorescence intensity (a.u.).

Turning to “TGCTTTCGTTGGGTTGGGGAAGGGGAGGCGTCGCTTGGTCCGGAGTCACCTAGTGCAG”, the binding signal was 17100 fluorescence intensity (a.u.). The figure for “GAAGCCATATCATCTTAATTGTTTTTAGCTCTTCTCTCATCGGAGTCACCTAGTGCAG” is 10300 fluorescence intensity (a.u.). Take “GACTTTATATGTGACTTTTTTTTTAACTTTTTCATAATTTCGGAGTCACCTAGTGCAG”: the binding signal is 9730 fluorescence intensity (a.u.). Take “TCGGTTGGTTGGGAATTTCCATGACTATTTTCACCTATAACGGAGTCACCTAGTGCAG”: the binding signal was 8650 fluorescence intensity (a.u.). For the sequence “GCCTCGATCGCGGCGGTGGCGGTGGGGAGGGGAGCGCACCCGGAGTCACCTAGTGCAG”, the binding signal was 19000 fluorescence intensity (a.u.).

In the case of “ATGAAATGTTTGTCATTTCTGGTGGGGCTGTTAGTTAATTCGGAGTCACCTAGTGCAG”, the binding signal is 9970 fluorescence intensity (a.u.). As for “CCTCATCACAAAATGTTTGACGCTGTTGACTTTTTTAAAACGGAGTCACCTAGTGCAG”, the figure is 15900 fluorescence intensity (a.u.); as for “CGCTGTTCAGACGTTGACTCTCGTTGTTTTTATAGTTTTTCGGAGTCACCTAGTGCAG”, 14600 fluorescence intensity (a.u.). As to “TGATTTTTGTCCCACGTGGCATTGACGTGGCGCTTATGTGCGGAGTCACCTAGTGCAG”, the binding signal is 8850 fluorescence intensity (a.u.). On to “GTGTATGTATATATGAGTATGTGTGTTTATATTGTATTTTCGGAGTCACCTAGTGCAG”, for which the binding signal is 8460 fluorescence intensity (a.u.). For “TCAACTGTACTGTACTCCACTCGCCGCACACACTGACACACGGAGTCACCTAGTGCAG”, the binding signal is 11200 fluorescence intensity (a.u.).

For “ATGATAGGTCCTGGACTCACAAGTTATTGAGAACGGCACGCGGAGTCACCTAGTGCAG”, the binding signal is 50900 fluorescence intensity (a.u.). For “CTGCTCTTTCTTCTCTCTGCATTCCATTTCATTACTGCCTCGGAGTCACCTAGTGCAG”, the binding signal is 11000 fluorescence intensity (a.u.). As to “TGTGTGCCTGTTGTCTCATTTGATCTGCCATTTCAGCGCACGGAGTCACCTAGTGCAG”, the binding signal is 10700 fluorescence intensity (a.u.). As for “TCCCCTACCGCTGCCCACCGCCGTCCACCACCGCCTTTCTCGGAGTCACCTAGTGCAG”, the binding signal was 17000 fluorescence intensity (a.u.). As to “ACACTTTCTCTCTTGTACACTTTCATTTCACGTGTCTAAACGGAGTCACCTAGTGCAG”, the binding signal is 17500 fluorescence intensity (a.u.). As for “ACCCACCATGCCACCCCACTCCTTCTTTAAACTTGTAAACCGGAGTCACCTAGTGCAG”, the figure is 9480 fluorescence intensity (a.u.); as for “GACGTGTTTGGTCTTCGGTTCGGTGGGTCTCAAGTTCTGACGGAGTCACCTAGTGCAG”, 19400 fluorescence intensity (a.u.). Take “GCCTCCGCCGCCGCCGCCGCCGCCGCGTCGTCTCCGACCGCGGAGTCACCTAGTGCAG”: the binding signal is 9710 fluorescence intensity (a.u.). With “ATACTTCATCCGTTTCTAAATATTTGATGCCGTTGACTTTCGGAGTCACCTAGTGCAG”, the binding signal was 17600 fluorescence intensity (a.u.). For the sequence “TAGGAGGTGGCGGCCGGTGGTGGCGGATCCGGCGGCGGGGCGGAGTCACCTAGTGCAG”, the binding signal was 8840 fluorescence intensity (a.u.).
